Assay results reported in PMC7862700, “An all-to-all approach to the identification of sequence-specific readers for epigenetic DNA modifications on cytosine”.

Legend:
Assay in all cases: DAPPL (digital affinity profiling via proximity ligation, sequencing); 10 mM Tris-HCl pH 7.5, 50 mM NaCl, 1 mM DTT, 4% glycerol, room temperature, 30 min; GST-TFs on glutathione beads, 16-mer random dsDNA library, 0.1% formaldehyde crosslink after washing; high values mean tight binding
Settings in all cases: protein: recombinant; tags: N-terminal GST; dsDNA, one strand shown
[1] = target: T1, FLI1 (Homo sapiens, UniProt Q01543 1-452)
T1 sequence: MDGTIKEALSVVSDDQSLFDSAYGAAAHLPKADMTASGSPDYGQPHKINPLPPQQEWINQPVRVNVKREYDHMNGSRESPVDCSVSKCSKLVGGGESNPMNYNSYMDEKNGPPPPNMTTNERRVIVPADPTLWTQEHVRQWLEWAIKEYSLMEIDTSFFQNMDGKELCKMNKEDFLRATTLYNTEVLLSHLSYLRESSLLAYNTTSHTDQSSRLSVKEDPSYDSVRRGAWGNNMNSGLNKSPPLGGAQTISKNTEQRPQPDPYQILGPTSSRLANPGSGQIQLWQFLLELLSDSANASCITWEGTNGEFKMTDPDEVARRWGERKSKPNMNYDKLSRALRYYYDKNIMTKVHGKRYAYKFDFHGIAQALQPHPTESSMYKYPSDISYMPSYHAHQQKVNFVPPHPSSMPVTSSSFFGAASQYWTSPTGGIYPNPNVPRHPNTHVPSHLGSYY
In short: (§1)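 Binding signal is defined as a hexamer's read frequency for one factor over its frequency for the tag-only sample. To obtain reads, GST-fused human transcription factors were expressed in yeast, captured on glutathione beads, barcoded with DNA and pooled with that sample. Pools met 200 nmole of a 16-mer random double-stranded DNA library in Tris/NaCl/DTT/glycerol buffer for 30 min at room temperature before washing, 0.1% formaldehyde crosslinking, proximity ligation (BsaI/T4 ligase, 1 h, 37 °C), PCR and Illumina NextSeq500 sequencing.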

[2] = target: T2, GABPA (Homo sapiens, UniProt Q06546 1-454)
T2 sequence: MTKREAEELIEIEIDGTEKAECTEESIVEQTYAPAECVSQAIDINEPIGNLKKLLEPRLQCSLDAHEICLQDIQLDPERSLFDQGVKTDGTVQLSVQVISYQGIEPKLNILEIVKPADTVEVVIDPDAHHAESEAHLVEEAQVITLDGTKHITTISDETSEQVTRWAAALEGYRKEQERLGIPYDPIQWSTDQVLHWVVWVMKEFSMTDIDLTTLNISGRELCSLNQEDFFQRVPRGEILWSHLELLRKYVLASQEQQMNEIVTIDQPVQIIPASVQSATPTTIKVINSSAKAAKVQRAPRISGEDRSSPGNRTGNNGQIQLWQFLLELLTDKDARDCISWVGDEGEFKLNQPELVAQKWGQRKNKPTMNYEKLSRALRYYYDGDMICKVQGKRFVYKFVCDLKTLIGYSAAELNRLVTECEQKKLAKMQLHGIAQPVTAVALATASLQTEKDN
In short: as §1

[3] = target: ELF1 (Homo sapiens, UniProt P32519 1-619)
In short: as §1

[4] = target: T3, EHF (Homo sapiens, UniProt Q9NZC4 1-300)
T3 sequence: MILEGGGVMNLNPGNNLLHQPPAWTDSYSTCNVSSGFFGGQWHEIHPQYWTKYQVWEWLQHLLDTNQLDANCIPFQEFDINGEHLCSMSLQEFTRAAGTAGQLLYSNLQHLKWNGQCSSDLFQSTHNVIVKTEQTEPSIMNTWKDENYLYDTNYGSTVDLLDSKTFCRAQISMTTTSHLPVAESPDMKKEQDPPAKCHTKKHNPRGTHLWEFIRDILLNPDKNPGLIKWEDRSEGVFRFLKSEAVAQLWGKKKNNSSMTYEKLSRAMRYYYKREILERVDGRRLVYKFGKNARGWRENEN
In short: as §1

[5] = target: SPIB (Homo sapiens, UniProt Q01892 1-262)
In short: as §1

[6] = target: T4, ELK3 (Homo sapiens, UniProt P41970 1-407)
T4 sequence: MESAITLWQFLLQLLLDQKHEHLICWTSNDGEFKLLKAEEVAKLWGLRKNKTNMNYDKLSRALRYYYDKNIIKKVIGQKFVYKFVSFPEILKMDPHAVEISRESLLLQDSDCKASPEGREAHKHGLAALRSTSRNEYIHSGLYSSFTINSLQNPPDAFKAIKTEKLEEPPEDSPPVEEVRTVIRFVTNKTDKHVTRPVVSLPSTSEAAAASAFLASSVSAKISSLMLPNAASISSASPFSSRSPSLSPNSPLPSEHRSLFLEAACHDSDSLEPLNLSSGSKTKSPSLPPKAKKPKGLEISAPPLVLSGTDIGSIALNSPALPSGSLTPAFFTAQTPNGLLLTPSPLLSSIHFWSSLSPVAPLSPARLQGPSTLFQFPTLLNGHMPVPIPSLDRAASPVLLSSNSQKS
In short: as §1

[7] = target: ETV5 (Homo sapiens, UniProt P41161 1-510)
In short: as §1

[8] = target: T5, SPIC (Homo sapiens, UniProt Q8N5J4 1-248)
T5 sequence: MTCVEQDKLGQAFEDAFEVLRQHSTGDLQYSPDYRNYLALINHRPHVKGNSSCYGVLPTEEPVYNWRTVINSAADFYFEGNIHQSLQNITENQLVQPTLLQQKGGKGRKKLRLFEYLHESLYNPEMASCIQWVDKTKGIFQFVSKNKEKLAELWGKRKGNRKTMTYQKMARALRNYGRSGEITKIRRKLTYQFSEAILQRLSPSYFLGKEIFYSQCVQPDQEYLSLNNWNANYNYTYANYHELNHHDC
In short: as §1

[9] = target: ELF4 (Homo sapiens, UniProt Q99607 1-663)
In short: as §1

[10] = target: ETV1 (Homo sapiens, UniProt P50549 1-477)
In short: as §1

[11] = target: T6, ETV3L (Homo sapiens, UniProt Q6ZN32 1-361)
T6 sequence: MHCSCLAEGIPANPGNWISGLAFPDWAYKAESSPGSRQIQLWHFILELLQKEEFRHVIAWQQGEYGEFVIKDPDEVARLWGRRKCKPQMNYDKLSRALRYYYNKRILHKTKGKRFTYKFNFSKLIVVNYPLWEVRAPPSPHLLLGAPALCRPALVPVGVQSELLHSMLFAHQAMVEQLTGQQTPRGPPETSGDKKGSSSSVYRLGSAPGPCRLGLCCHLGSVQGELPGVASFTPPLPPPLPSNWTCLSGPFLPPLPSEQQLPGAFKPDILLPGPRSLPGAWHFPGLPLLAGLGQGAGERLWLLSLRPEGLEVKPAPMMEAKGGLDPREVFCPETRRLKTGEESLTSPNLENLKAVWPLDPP
In short: as §1

[12] = target: T7, ETV3 (Homo sapiens, UniProt P41162-2 1-143)
T7 sequence: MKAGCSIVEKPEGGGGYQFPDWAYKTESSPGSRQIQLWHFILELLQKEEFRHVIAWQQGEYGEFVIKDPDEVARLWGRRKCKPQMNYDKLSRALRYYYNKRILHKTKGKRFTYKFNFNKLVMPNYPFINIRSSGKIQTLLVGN
In short: as §1

Sequence of ELF1 (P32519 whole entry): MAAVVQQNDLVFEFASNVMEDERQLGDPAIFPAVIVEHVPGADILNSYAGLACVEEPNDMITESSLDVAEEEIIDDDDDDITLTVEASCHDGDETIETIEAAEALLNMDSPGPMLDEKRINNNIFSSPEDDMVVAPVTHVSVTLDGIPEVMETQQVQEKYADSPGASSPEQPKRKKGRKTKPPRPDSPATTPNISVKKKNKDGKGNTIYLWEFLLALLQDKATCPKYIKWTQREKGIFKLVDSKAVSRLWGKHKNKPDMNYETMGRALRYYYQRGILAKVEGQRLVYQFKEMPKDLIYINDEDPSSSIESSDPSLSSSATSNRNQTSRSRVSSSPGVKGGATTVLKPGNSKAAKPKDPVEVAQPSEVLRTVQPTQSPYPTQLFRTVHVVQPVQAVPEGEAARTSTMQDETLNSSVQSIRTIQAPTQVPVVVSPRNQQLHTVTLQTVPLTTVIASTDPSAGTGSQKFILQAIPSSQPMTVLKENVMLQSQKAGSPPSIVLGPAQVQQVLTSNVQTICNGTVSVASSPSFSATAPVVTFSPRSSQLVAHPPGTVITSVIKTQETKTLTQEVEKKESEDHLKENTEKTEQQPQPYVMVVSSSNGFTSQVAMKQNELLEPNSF
Sequence of ETV1 (P50549 whole entry): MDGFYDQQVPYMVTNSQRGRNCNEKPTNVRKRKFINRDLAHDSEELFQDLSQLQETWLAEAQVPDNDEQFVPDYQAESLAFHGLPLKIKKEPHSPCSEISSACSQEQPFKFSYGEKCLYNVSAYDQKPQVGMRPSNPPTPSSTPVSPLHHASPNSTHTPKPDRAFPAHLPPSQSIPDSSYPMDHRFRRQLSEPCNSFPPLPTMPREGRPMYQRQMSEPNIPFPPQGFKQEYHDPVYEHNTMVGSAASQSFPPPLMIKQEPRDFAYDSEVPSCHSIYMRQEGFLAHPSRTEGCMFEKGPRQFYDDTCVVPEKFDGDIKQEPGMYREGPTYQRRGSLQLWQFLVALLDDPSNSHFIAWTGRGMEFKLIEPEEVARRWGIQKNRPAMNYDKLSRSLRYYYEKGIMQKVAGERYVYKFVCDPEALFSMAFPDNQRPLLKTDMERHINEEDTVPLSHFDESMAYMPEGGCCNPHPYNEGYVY
Sequence of SPIB (Q01892 whole entry): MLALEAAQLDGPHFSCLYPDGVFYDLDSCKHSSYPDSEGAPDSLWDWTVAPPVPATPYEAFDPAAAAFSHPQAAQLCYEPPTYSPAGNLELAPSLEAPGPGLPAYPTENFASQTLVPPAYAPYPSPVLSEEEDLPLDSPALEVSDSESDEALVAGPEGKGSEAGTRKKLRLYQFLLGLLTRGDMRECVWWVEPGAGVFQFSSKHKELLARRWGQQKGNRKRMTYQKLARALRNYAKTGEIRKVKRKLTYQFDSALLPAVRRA
Sequence of ELF4 (Q99607 whole entry): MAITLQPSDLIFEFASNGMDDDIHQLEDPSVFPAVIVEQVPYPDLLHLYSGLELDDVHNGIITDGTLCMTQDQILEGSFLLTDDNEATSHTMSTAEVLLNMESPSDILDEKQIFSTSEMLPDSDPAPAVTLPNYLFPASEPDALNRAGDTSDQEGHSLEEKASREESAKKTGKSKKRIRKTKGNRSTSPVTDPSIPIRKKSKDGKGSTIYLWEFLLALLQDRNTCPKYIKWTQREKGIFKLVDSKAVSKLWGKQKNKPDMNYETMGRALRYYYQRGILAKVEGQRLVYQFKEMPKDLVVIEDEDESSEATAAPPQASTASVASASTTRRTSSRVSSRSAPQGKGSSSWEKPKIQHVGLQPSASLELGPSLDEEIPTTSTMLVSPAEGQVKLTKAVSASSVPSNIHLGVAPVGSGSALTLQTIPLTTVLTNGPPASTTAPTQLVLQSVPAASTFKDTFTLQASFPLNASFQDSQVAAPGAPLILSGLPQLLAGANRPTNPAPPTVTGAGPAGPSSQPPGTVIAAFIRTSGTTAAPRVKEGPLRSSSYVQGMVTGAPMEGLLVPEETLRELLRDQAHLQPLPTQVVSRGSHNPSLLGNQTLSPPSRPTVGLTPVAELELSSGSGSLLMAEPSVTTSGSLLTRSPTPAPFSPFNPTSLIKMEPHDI
Sequence of ETV5 (P41161 whole entry): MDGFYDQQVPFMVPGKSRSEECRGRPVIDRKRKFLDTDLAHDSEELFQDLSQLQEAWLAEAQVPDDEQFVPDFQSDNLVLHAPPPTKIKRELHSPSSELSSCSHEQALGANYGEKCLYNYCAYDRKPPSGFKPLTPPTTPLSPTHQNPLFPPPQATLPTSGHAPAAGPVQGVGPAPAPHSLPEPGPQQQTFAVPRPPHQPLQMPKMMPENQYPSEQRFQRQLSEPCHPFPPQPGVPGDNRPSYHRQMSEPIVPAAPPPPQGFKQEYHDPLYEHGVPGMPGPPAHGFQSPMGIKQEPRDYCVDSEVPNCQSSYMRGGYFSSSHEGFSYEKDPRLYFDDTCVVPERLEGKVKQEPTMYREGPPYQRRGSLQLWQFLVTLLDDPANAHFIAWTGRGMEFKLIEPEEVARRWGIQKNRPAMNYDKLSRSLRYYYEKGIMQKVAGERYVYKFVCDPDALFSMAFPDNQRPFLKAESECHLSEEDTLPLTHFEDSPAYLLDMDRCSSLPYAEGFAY

Sequence: GGACTC
- binding signal [1]: 1.08 fold enrichment (6-mer frequency, TF over GST control)
- binding signal [2]: 1.07 fold enrichment (6-mer frequency, TF over GST control)
- binding signal [3]: 1.09 fold enrichment (6-mer frequency, TF over GST control)
- binding signal [4]: 1.12 fold enrichment (6-mer frequency, TF over GST control)
- binding signal [5]: 1.05 fold enrichment (6-mer frequency, TF over GST control)
- binding signal [6]: 1.04 fold enrichment (6-mer frequency, TF over GST control)
- binding signal [7]: 1.08 fold enrichment (6-mer frequency, TF over GST control)
- binding signal [8]: 1.01 fold enrichment (6-mer frequency, TF over GST control)
- binding signal [9]: 1.13 fold enrichment (6-mer frequency, TF over GST control)
- binding signal [10]: 1.07 fold enrichment (6-mer frequency, TF over GST control)
- binding signal [11]: 1.03 fold enrichment (6-mer frequency, TF over GST control)
- binding signal [12]: 1.08 fold enrichment (6-mer frequency, TF over GST control)
